# Measurements published in PubChem BioAssay AID504652 (National Center for Advancing Translational Sciences (NCATS), 2011).
# Values joined by “and” are separate entries in the source; they are usually repeats but may differ in a detail not shown here. Equal entries are not always repeated. In all, about 360,000 compounds went through this assay and about 11,000 (3.1%) were called active. This is one part of a sample in which actives are shown more often than they occur. Cut-off read from the data, not from the text of the source: active = activity change below about -30%; inactive = the rest.
# Biological target: D(1A) dopamine receptor (Homo sapiens) (UniProt P21728)
# Assay: Antagonist of Human D 1 Dopamine Receptor: qHTS
# Settings: HEK293 TREx D1 cells, calcium flux, dopamine EC80; at 10 µM; active compounds read low
# Outline: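 After overnight tetracycline induction at 30 C, force-coupled D1 HEK293 cells took up a no-wash calcium dye at room temperature. Compounds were added and monitored 180 s, and the response to EC80 dopamine was then recorded.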
# % is set by controls: 0 for no effect and ±100 for the full control effect.
# Chain of D(1A) dopamine receptor (Homo sapiens) (P21728 whole entry, looked up): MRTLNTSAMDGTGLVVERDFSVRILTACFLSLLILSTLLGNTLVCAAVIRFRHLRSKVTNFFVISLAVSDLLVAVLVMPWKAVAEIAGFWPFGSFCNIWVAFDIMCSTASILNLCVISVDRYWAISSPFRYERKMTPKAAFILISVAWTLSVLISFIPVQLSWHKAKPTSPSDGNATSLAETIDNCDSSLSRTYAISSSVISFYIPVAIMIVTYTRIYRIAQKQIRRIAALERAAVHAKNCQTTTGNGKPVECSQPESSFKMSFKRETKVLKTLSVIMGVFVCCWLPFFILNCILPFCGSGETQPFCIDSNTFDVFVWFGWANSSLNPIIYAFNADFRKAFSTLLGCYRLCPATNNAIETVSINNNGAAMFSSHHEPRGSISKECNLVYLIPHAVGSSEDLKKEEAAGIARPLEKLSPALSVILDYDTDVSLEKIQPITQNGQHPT
row,SMILES,"activity change, negative = inhibition"
1,O=C(Nc1cc(-c2nc3ccccc3o2)ccc1Cl)c1cc([N+](=O)[O-])ccc1N1CCOCC1,-2.21% (inactive)
2,COc1ccc(Nc2ncc(C(=O)Nc3cc(C)ccc3OC)c3ccccc23)cc1,-5.45% (inactive)
3,Cc1nc2ccc(C(=O)N(C)CC3CCCN(CCc4ccc(Cl)cc4)C3)cc2[nH]1 (stereo not drawn),-13.3% (inactive)
4,CCCCCCn1nnc2sc(-c3ccccc3)cc2c1=O,0.186% (inactive)
5,Cc1cccc(Cn2c(SCc3ccc(C(=O)N4CCC(C)CC4)cc3)nc3ccncc32)c1,-18.5% (inactive)
6,Cc1nc(-c2ccc(F)cc2)c(CC(=O)Nc2cccc(S(=O)(=O)N3CCOCC3)c2)s1,4.46% (inactive)
7,COc1cc(OC)c(N2CC(C(=O)Nc3cc(Cl)ccc3N3CCOCC3)CC2=O)cc1Cl (stereo not drawn),-18.4% (inactive)
8,COc1cccc(-c2nc(S(=O)(=O)c3ccc(C)cc3)c(NCc3ccccc3)o2)c1,24.7% (inactive)
9,COc1ccc(C(=O)C2CCCN(Cc3cccn3-c3ccccn3)C2)c(C)c1 (stereo not drawn),-34.5% (active)
10,Cc1ccccc1NC(=O)Cn1cc(C(=O)c2cccs2)c2ccccc21,-14.9% (inactive)
11,CCOC(=O)C1CCCN(C(=O)c2ccc(-n3ccc4ccccc43)s2)C1 (stereo not drawn),-9.46% (inactive)
12,[O-][n+]1c2c(nn1-c1ccc(Cl)c(Cl)c1)-c1nonc1CC2,-35.4% (active)
13,O=S(=O)(c1ccccc1)c1nc(-c2ccccc2)oc1NCCCN1CCOCC1,-15% (inactive)
14,COC(=O)/C=C\C(=O)Nc1cccc([N+](=O)[O-])c1,16.7% (inactive)
15,CCOC(=O)c1cnc(-n2nc(C)cc2C)nc1NNc1cc(C)nc(-c2ccccc2)n1,-5.98% (inactive)
16,COc1ccccc1C(=O)Nc1c(C(=O)Nc2ccc(C)cc2)oc2ccccc12,2.57% (inactive)
17,O=C(Cn1c(=O)n(Cc2cccs2)c(=O)c2cccnc21)Nc1ccc(F)cc1,2.03% (inactive)
18,O=C(Nc1ccc(S(=O)(=O)NCC2CCCO2)cc1)c1ccc(F)cc1 (stereo not drawn),-29.6% (inactive)
19,O=C(/C=C/c1ccc([N+](=O)[O-])cc1)NCCSCc1ccco1,-97.8% (active)
20,CC1=C(C(=O)N2CCN(c3cccc(C(F)(F)F)c3)CC2)C2(CCCCC2)OC1=O,-3.32% (inactive)
21,COc1ccc(CCNC(=O)c2cnc3sc(N4CCCCCC4)nn3c2=O)cc1OC,-6.51% (inactive)
22,CC(=O)Nc1ccc(NC(=O)C2CCCN(S(=O)(=O)c3ccc4c(c3)CCCC(=O)N4)C2)cc1 (stereo not drawn),0.61% (inactive)

row,SMILES,"activity change, negative = inhibition"
1,COc1cc(OC)c(NC(=O)c2cc(S(=O)(=O)N3CCCC3)cn2C)cc1Cl,-11% (inactive)
2,O=C(c1cc(COc2ccc(F)c(F)c2)on1)N1CCOCC1,-16.4% (inactive)
3,CCN(CC)C(=O)CC(c1ccc2c(c1)OCO2)c1c(OC)cc(OC)c2c(-c3ccccc3)cc(=O)oc12 (stereo not drawn),-44.6% (active)
4,Brc1cccc(-c2nnn3c2nc(NC2CCCCC2)c2ccccc23)c1,11.9% (inactive)
5,N=C(N)SCc1cccc2ccccc12,-51.9% (active)
6,Cn1c(=O)c(=O)n(C)c2cc(S(=O)(=O)NCCc3ccccc3)ccc21,-4.68% (inactive)
7,CCOC(=O)c1cccc(NC(=O)Cn2cnc3nc4c(cc3c2=O)CCCC4)c1,17.9% (inactive)
8,CC(C)(C)CC(=O)Nc1nnc(SCC(=O)NCc2cccs2)s1,3.61% (inactive)
9,OCCn1c(-c2ccccc2)csc1=Nc1ccccc1,-45.5% (active)
10,CCCCN(CC)CCCNC(=O)Cn1ncc2c([nH]c3ccc(C)cc32)c1=O,3.23% (inactive)
11,O=C(Nc1cc(Cl)cc(Cl)c1)c1ccc2c(c1)N(Cc1cccc(Cl)c1)C(=O)c1ccccc1S2=O (stereo not drawn),-24% (inactive)
12,Cc1ccc(Cc2nc3ccccc3nc2SCC(=O)Nc2cccc(C(F)(F)F)c2)cc1,-11.6% (inactive)
13,CCOC(=O)c1c(C)[nH]c(CCC(=O)NCCCN2CCN(c3cccc(Cl)c3)CC2)c1C,-31.4% (active)
14,CCOc1ccccc1Nc1ccc(C(=O)O)cc1[N+](=O)[O-],-11.5% (inactive)
15,CCN(CC)C(=O)C(=O)c1cn(CC(=O)NCc2ccc3c(c2)OCO3)c2ccccc12,-3.14% (inactive)
16,CCCCN(C)CCCNC(=O)CN1N=C(c2ccc(OC)cc2)CCC1=O,3.24% (inactive)
17,O=C(COc1ccccc1F)NNC(=O)c1ccc(N2CCCCC2)c([N+](=O)[O-])c1,-3.15% (inactive)
18,O=C(COC(=O)c1cnc(Cl)c(Cl)c1)NCc1ccco1,-8.31% (inactive)
19,COc1ccccc1NC(=O)c1oc2ccccc2c1NC(=O)C(C)C,-5.69% (inactive)
20,Cc1ccc2nc(COc3ccccc3NC(=O)Nc3ccc(F)c(Cl)c3)cc(=O)n2c1,-18.5% (inactive)
21,CCn1cc(/C=C(\NC(=O)c2cc(OC)c(OC)c(OC)c2)C(=O)N2CCN(C)CC2)c2ccccc21,3.95% (inactive)
22,Cc1nc2cc(NC(=O)Nc3cccc(F)c3)ccc2n1C,-4.15% (inactive)

row,SMILES,"activity change, negative = inhibition"
1,O=C(CSc1n[nH]c(-c2cccnc2)n1)Nc1ccnc2ccccc12,-30.8% (active)
2,CCc1cc(C(=O)Nc2nnc(C3CC3)s2)sc1C,5.22% (inactive)
3,Cc1ccccc1-n1c(=O)c2ccccc2n(Cc2ccc(F)cc2)c1=O,8.59% (inactive)
4,CC(=O)Nc1cccc(NC(=O)CSc2nccn2Cc2ccc3c(c2)OCO3)c1,1.91% (inactive)
5,CCOC(=O)C1CCN(c2ncnc3c2c(-c2ccccc2)cn3-c2cccc(C)c2)CC1,7.99% (inactive)
6,O=C(CCCN=C1NS(=O)(=O)c2ccccc21)OCC(=O)c1ccc(F)c(F)c1,-64.4% (active)
7,CCOC(=O)c1ccc(N2C(=O)c3n[nH]c(C)c3C2c2ccc(O)c(OC)c2)cc1 (stereo not drawn),-4.29% (inactive)
8,COc1ccc(CNC(=O)COc2ccccc2C(=O)c2cnn(-c3ccccc3)c2)cc1OC,-32.7% (active)
9,O=C(NCCCN1CCOCC1)c1ccc([N+](=O)[O-])cc1[N+](=O)[O-],-7.86% (inactive)
10,CCC(C(=O)OCC(=O)Nc1ccc(C(=O)Nc2ccc(OC)cc2)cc1)c1ccccc1 (stereo not drawn),-57.6% (active)
11,COc1ccc(C(=O)COC(=O)c2ccc3ccccc3n2)cc1,-5.41% (inactive)
12,COc1cccc(CNC(=O)CN2C(=O)CCc3cc(S(=O)(=O)N4CCOCC4)ccc32)c1,-4.09% (inactive)
13,COc1cc(NC(=O)C2=CC(c3ccco3)=NS(=O)(=O)N2C)cc(OC)c1OC,-11.3% (inactive) and -11.4% (inactive)
14,O=C(COC(=O)C1CC2C=CC1C2)Nc1ccccc1 (stereo not drawn),-18.1% (inactive)
15,CCc1cccc(NC(=O)CCNS(=O)(=O)c2cccc3nonc23)c1,8.81% (inactive) and 29.5% (inactive)
16,CCNS(=O)(=O)c1ccc(NC(=O)Nc2cccc(OC)c2)cc1,-47.6% (active)
17,COC(=O)c1cc(Oc2ccc(S(=O)(=O)N3CCOCC3)cc2[N+](=O)[O-])cc(C(=O)OC)c1,-38.9% (active)
18,CCC(C(=O)Nc1cc(OC)ccc1OC)n1c(=O)c(C(F)(F)F)nc2ccccc21 (stereo not drawn),-23.6% (inactive)
19,Cc1ccc(Cl)cc1NC(=O)CCS(=O)(=O)c1ccc(Br)s1,6.29% (inactive)
20,CCOc1ccccc1NC(=O)Cn1nnc(C(=O)Nc2ccc(C)c(C)c2)c1N,6.21% (inactive)
21,CCOC(=O)c1c(CN2CCOCC2)n(-c2ccccc2)c2ccc(O)cc12,2.3% (inactive)
22,COc1cccc(CNC(=O)Cn2c(=O)c3cccn3c3ccc(F)cc32)c1OC,4% (inactive)

row,SMILES,"activity change, negative = inhibition"
1,CCN(C(=O)c1sc2cc(OC)ccc2c1Cl)c1ccccc1,1.09% (inactive)
2,C#CCOCCOCCOCCNc1nc(N2CCN(C(=O)[C@H](CCCCN)n3cc([C@@H](N)C(C)CC)nn3)CC2)nc(N2CCN(C(=O)[C@H](Cc3ccc(O)cc3)n3cc([C@@H](N)C(C)CC)nn3)CC2)n1 (stereo partly drawn),-11.3% (inactive)
3,COc1ccc(-c2c(C)c3ccc(O)c(CN4CCN(C)CC4)c3oc2=O)cc1OC,-44.5% (active)
4,Cc1ccc(CC2C(=O)N(c3ccc(F)cc3)C(=O)C2C)cc1 (stereo not drawn),-14.1% (inactive)
5,Cc1ccc(S(=O)(=O)n2nc(-c3ccc(Cl)cc3)nc2NCc2ccccc2)cc1,-3.44% (inactive)
6,COC(=O)c1ccccc1NC(=O)Cn1c(=O)n(-c2cccc(C(F)(F)F)c2)c(=O)c2c(C)c(C)sc21,0.199% (inactive)
7,Cc1ccc(Cn2c(C)c3cnn(CC(=O)NCc4ccccc4)c(=O)c3c2C)cc1,-2.69% (inactive)
8,COC(=O)c1ccc(NC(=O)c2cccc3c2C(=O)N(C2CCCCC2)C3)cc1,-12% (inactive)
9,COc1cccc(-n2ccn(CC(=O)NCc3ccc(C)cc3)c(=O)c2=O)c1,-17.3% (inactive)
10,Cc1oc2ccc(O)c(CN3CCC(C)CC3)c2c1C(=O)Nc1ccccc1,7.02% (inactive)
11,COc1ccccc1CNC(=O)CCn1c(=O)c2ccccc2n(CC(=O)Nc2cccc(Cl)c2)c1=O,-3.25% (inactive)
12,Cc1cc(F)ccc1NS(=O)(=O)c1ccc(-n2cccn2)cc1,-14% (inactive)
13,O=C(CCCCn1c(=O)c2ccccc2n(CC(=O)Nc2cccc(C(F)(F)F)c2)c1=O)NCc1ccc2c(c1)OCO2,3.4% (inactive)
14,CC(C)C(=O)Nc1cccc(C(=O)Nc2ccc3c(c2)OCO3)c1,-43.1% (active)
15,Cc1ccc(NC(=O)Cn2c(=O)n(-c3ccccc3)c(=O)c3c4c(sc32)CCCC4)cc1,-4.05% (inactive)
16,Cc1[nH]n(C)c(=O)c1C(=O)c1c(-c2c(Cl)cccc2Cl)noc1C,-9.05% (inactive)
17,CCOC(=O)c1ccc(CSc2nnc3cc(C)c4ccccc4n23)cc1,11.8% (inactive)
18,O=C(NCc1ccco1)C1CCCN(S(=O)(=O)c2cnc[nH]2)C1 (stereo not drawn),6.39% (inactive)
19,NC(=O)c1ccc(Nc2ccc3c(c2)CCC3)c([N+](=O)[O-])c1,-48.2% (active)
20,Cc1cccc(CSc2nnc(C)c(=O)n2N)c1,-16.8% (inactive)
21,Cn1nc(-c2ccccc2)c(CO)c1Sc1ccccc1,-64.5% (active)
22,O=C(Nc1ccc(S(=O)(=O)N2CCCCC2)cc1)C1CCN(C(=O)c2ccc(F)cc2)CC1,-10.9% (inactive)
